High-throughput results: PubChem, several laboratories
tim10-1 inh: tim10-1 yeast growth inhibition | S. cerevisiae tim10-1 ts strain growth, BacTiter-Glo, 24 h | inhibition, % at 20 µM | AID 463190 | hit rate 2.2% among 330,000;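 active = inhibition of at least 40%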;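 also: mutant grown at 25 °C; 0% = DMSO wells with yeast and 100% = wells holding no yeast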
TIM10 inh: growth inhibitors of TIM10 yeast strain. S. cerevisiae TIM10 strain growth, BacTiter-Glo luminescence, 24 h. inhibition, % at 10 µM. hit rate 1.4% among 330,000. AID 463195;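 active = inhibition of 40% or more at the single tested concentration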;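 also: wild-type TIM10 isogenic control strain grown at permissive 25 °C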
tim23-1 inh: tim23-1 yeast growth inhibition | inhibition, % at 20 µM | hit rate 1.3% among 330,000 | S. cerevisiae tim23-1 growth, BacTiter-Glo luminescence, 24 h | AID 463212;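 active = growth inhibition of the mutant yeast at or above 50%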;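 also: temperature-sensitive mutant grown at 25 °C; plate controls were DMSO-treated mutant yeast for no effect and medium wells lacking yeast for full effect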
CR mimetic SO: yeast age-related superoxide inhibition as caloric restriction mimetic. S. cerevisiae aged cells, superoxide DHE fluorescence; hits give low values. superoxide response (% of plate mean), % at 10 µM. hit rate 0.18% among 330,000;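 active = superoxide response under a set limit, about three screen SD below normal, cut at about 65% in these data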;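 also: yeast aged for seven days with compound at 30 °C before DHE staining; 100% = average MFI of all compound-treated wells on the plate with controls excluded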
NLRP3 yeast inh: NALP3 inhibition in yeast. inhibition, % at 10 µM. Yeast reconstituted NLRP3/ASC/caspase-1, beta-gal luminescence, 24 h. hit rate 0.39% among 330,000;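 active = inhibition of 50% or more; inactive = inhibition below 50%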;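 also: plate controls were induced DMSO wells for no effect and uninduced yeast grown without galactose for full effect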
tim10-1 conf: tim10-1 yeast growth inhibition, confirmed. shares compounds with tim10-1 inh. S. cerevisiae tim10-1 ts strain growth, BacTiter-Glo, 24 h. inhibition, % at 20 µM. hit rate 56% among 7,400;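 active = inhibition of yeast growth at or above a set limit in either of two repeat tests at 20 µM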;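 also: tim10-1 mutant grown at permissive 25 °C to find synthetic lethal compounds; 0% = DMSO yeast wells and 100% = medium wells without yeast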
tim10 confirm: TIM10 yeast growth inhibition, confirmed; shares compounds with TIM10 inh; hit rate 63% among 4,600; inhibition, % at 10 µM; AID 463215; S. cerevisiae tim10 strain growth, BacTiter-Glo luminescence, 24 h;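 active = inhibition of yeast growth at or above a set limit in either of two replicates at 10 µM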;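 also: this counterscreen used the strain with wild-type TIM10; 0% = yeast with DMSO and 100% = medium wells lacking yeast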
tim23-1 conf: tim23-1 yeast growth inhibition, confirmed | shares compounds with tim23-1 inh | inhibition, % at 20 µM | hit rate 83% among 4,400 | AID 463218 | S. cerevisiae tim23-1 growth, BacTiter-Glo luminescence, 24 h;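 active = inhibition above about 39% in either of two replicate wells at 20 µM, limit read from the data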;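 also: temperature-sensitive tim23-1 mutant grown at 25 °C; 0% = DMSO wells with yeast and 100% = medium wells without yeast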
* hit, by the source's call. Most compounds without a hit are left out; they make up all but 3.8% or so of the library.

What do the screens show for `CCOc1ccccc1N1CCN(S(=O)(=O)c2ccc3c4c(cccc24)C(=O)N3)CC1`?
tim10-1 inh: 20; TIM10 inh: 15; tim23-1 inh: 6; CR mimetic SO: 112; NLRP3 yeast inh: 19

Results for Cc1ccc(C2(C)NC(=O)N(CC(=O)NNC(=O)c3ccoc3C)C2=O)cc1 (stereo unspecified) ?
tim10-1 inh: -6; TIM10 inh: 0; tim23-1 inh: -6; CR mimetic SO: 97; NLRP3 yeast inh: 7

How did CC(=NCCCn1ccnc1)c1c(C)[nH]n(-c2ccc([N+](=O)[O-])cc2)c1=O do in these assays?
tim10-1 inh: 4; TIM10 inh: 6; tim23-1 inh: 2; CR mimetic SO: 100; NLRP3 yeast inh: 31

How did COc1ccc(Br)cc1/C=c1\sc2nc(-c3ccco3)nn2c1=O do in these assays?
tim10-1 inh: 54*; TIM10 inh: 42*; tim23-1 inh: 53*; CR mimetic SO: 116; NLRP3 yeast inh: 4; tim10-1 conf: 44*; tim10 confirm: 38*; tim23-1 conf: 55*

What do the screens show for `O=C(Nc1ccc(C2SCCS2)cc1)c1ccccc1`?
tim10-1 inh: -18; TIM10 inh: -3; tim23-1 inh: 1; CR mimetic SO: 93; NLRP3 yeast inh: 22

What do the screens show for `O=[N+]([O-])c1ccc(NC(=S)N2CCc3ccccc32)cc1`?
tim10-1 inh: 49*; TIM10 inh: 35; tim23-1 inh: 54*; CR mimetic SO: 97; NLRP3 yeast inh: 31; tim10-1 conf: 42*; tim23-1 conf: 49*

Results for CC(=O)Nc1ccc(S(=O)(=O)n2nc(-c3ccc(C)cc3)nc2N)cc1 ?
tim10-1 inh: 1; TIM10 inh: 0; tim23-1 inh: 4; CR mimetic SO: 103; NLRP3 yeast inh: 4

How did COc1ccc(N=Cc2nc(-c3ccccc3)oc2OC(C)=O)cc1 do in these assays?
tim10-1 inh: 46*; TIM10 inh: 48*; tim23-1 inh: 70*; CR mimetic SO: 98; NLRP3 yeast inh: 1; tim10-1 conf: 47*; tim10 confirm: 26; tim23-1 conf: 63*

How did COc1ccc(C(=O)N/N=C\c2coc3ccc(Cl)cc3c2=O)cc1 do in these assays?
tim10-1 inh: 44*; TIM10 inh: 33; tim23-1 inh: 84*; CR mimetic SO: 93; NLRP3 yeast inh: 12; tim10-1 conf: -4; tim23-1 conf: 75*

How did CC(C)(C)N=Cc1c(O)ccc2oc3c(c12)CCCC3 do in these assays?
tim10-1 inh: 41*; TIM10 inh: 34; tim23-1 inh: 63*; CR mimetic SO: 83; NLRP3 yeast inh: 9; tim10-1 conf: 33*; tim23-1 conf: 64*

How did Oc1c(Br)cc(Cl)cc1C=Nc1ccccc1Br do in these assays?
tim10-1 inh: 46*; TIM10 inh: 38; tim23-1 inh: 84*; CR mimetic SO: 78; NLRP3 yeast inh: 4; tim10-1 conf: 25; tim23-1 conf: 79*

How did CCCc1nnc(SCC(=O)N2CCCCC2C)n1CCOC (stereo unspecified) do in these assays?
tim10-1 inh: -4; TIM10 inh: -1; tim23-1 inh: 10; CR mimetic SO: 90; NLRP3 yeast inh: 5

How did O=C1c2ccccc2C(=O)N1Cc1cc(-c2ccc(Cl)cc2)no1 do in these assays?
tim10-1 inh: -5; TIM10 inh: 7; tim23-1 inh: 12; CR mimetic SO: 126; NLRP3 yeast inh: 13

Results for O=C(Nc1ccc(N2CCOCC2)cc1)c1ccc([N+](=O)[O-])o1 ?
tim10-1 inh: 55*; TIM10 inh: 26; tim23-1 inh: 55*; CR mimetic SO: 121; NLRP3 yeast inh: 8; tim10-1 conf: 29; tim23-1 conf: 58*

What do the screens show for `N/C(=N\OC(=O)c1cccc(F)c1)c1cccc([N+](=O)[O-])c1`?
tim10-1 inh: 24; TIM10 inh: 14; tim23-1 inh: 12; CR mimetic SO: 103; NLRP3 yeast inh: 27

How did O=C(Nc1ccc2c(c1)OCCO2)c1cnc2ccccn2c1=O do in these assays?
tim10-1 inh: 14; TIM10 inh: 17; tim23-1 inh: 8; CR mimetic SO: 98; NLRP3 yeast inh: 25

What do the screens show for `CC(c1ccccc1)N1C(=O)OC(C)(C)C1(C)O` (stereo unspecified)?
tim10-1 inh: 16; TIM10 inh: -1; tim23-1 inh: 15; NLRP3 yeast inh: -14

What do the screens show for `CCNC(=O)CC1C(=O)N(c2ccc(C)cc2)C(=O)N1CCC(C)C` (stereo unspecified)?
tim10-1 inh: -12; TIM10 inh: 18; tim23-1 inh: 3; CR mimetic SO: 95; NLRP3 yeast inh: 12

What do the screens show for `C=CCOc1ccc(C2/C(=C(/O)c3ccc(OC)cc3)C(=O)C(=O)N2CCN2CCNCC2)cc1` (stereo unspecified)?
tim10-1 inh: 9; TIM10 inh: 4; tim23-1 inh: -8; CR mimetic SO: 102; NLRP3 yeast inh: 6

How did Cc1ccccc1-n1nc2c(c1NC(=O)COc1ccc(Cl)cc1)CS(=O)C2 (stereo unspecified) do in these assays?
tim10-1 inh: 3; TIM10 inh: -5; tim23-1 inh: 13; CR mimetic SO: 94; NLRP3 yeast inh: 14

Results for Cc1ccc(N2C(=O)CC(Sc3ncn[nH]3)C2=O)cc1C (stereo unspecified) ?
tim10-1 inh: 47*; TIM10 inh: 56*; tim23-1 inh: 77*; CR mimetic SO: 92; NLRP3 yeast inh: 5; tim10-1 conf: 53*; tim10 confirm: 55*; tim23-1 conf: 49*

Results for COc1ccc(/C=C2\SC(=O)NC2=S)cc1OC ?
tim10-1 inh: 41*; TIM10 inh: 33; tim23-1 inh: 52*; CR mimetic SO: 96; NLRP3 yeast inh: 20; tim10-1 conf: 37*; tim23-1 conf: 48*

How did Cc1sc2ncnc(Sc3nnnn3-c3ccc(Cl)cc3)c2c1C do in these assays?
tim10-1 inh: 27; TIM10 inh: 13; tim23-1 inh: 1; CR mimetic SO: 109; NLRP3 yeast inh: 16

Results for COc1ccccc1CNC(=O)Cn1cccc1C(=O)c1ccccc1C ?
tim10-1 inh: 19; TIM10 inh: 4; tim23-1 inh: 19; CR mimetic SO: 75; NLRP3 yeast inh: 3

How did Cc1cc(C)n2nc(/C(C#N)=C/c3ccccn3)c(C#N)c2n1 do in these assays?
tim10-1 inh: 62*; TIM10 inh: 51*; tim23-1 inh: 52*; CR mimetic SO: 91; NLRP3 yeast inh: 32; tim10-1 conf: 58*; tim10 confirm: 52*; tim23-1 conf: 75*
